# In the supplement of paper PMC10338343:
# ± gives the standard deviation.
# Test system: MILI (PIWIL2) piRISC loaded with L1MC piRNA (26 nt)
# Assay: pre-steady-state target cleavage rate (min^-1); guide: L1MC piRNA 5'p-UAACUAAAUACUAUGCAAGCUGUAGG; MIWI and MILI are mouse PIWI proteins and EfPiwi is from a freshwater sponge; tags in brackets are library labels; higher = faster piRNA-guided slicing of the target
# In short: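 Cleave-'n-Seq: 1 nM active affinity-purified piRISC with one synthetic guide and 0.1 nM transcribed, DNA-blocked target RNA library were mixed, with or without 500 nM GTSF1 partner protein, in HEPES–potassium acetate buffer at 33 °C for 0–8 or 0–960 min. Uncleaved targets were sequenced and normalised to depth and to weakly complementary targets, three trials were pooled, and k3 was capped at 0.0001 min^-1. The pre-steady-state cleavage rate was fitted […].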
# [1] = auxiliary factor: 500 nM mouse GTSF1
# [2] = auxiliary factor: none (no GTSF1)
Sequence,pre-steady-state target cleavage rate [1],pre-steady-state target cleavage rate [2]
UCCUGGAACAGCUUGCAUACUAUAUAGUUA,0.0332 ± 0.0099,
UCCUGGAUGUCGAUGCAUAGUAUUUGGUUA,0.0838 ± 0.016,0.00614 ± 0.0029
UCCUGGAUGUCGUUGCAUAGUCUUUAGUUA,0.0286 ± 0.0084,0.00414 ± 0.0025
UCCUGGAUGUCGUUGCAUAGUAUUUUAGUUA,0.125 ± 0.02,0.00632 ± 0.0029
UCCUGGAUGUCCUAGCAUAGUAUAUAGUUA,0.0912 ± 0.02,0.00315 ± 0.0027
UCCUGGAUGUGCAUGGAUAGUAUUUAGUUA,0.11 ± 0.013,0.0094 ± 0.0023
UCCUGCUACUCGUUGCAUAGUAUUUAGUAA,0.127 ± 0.02,0.00373 ± 0.0021
UCCUGGAUGUCGUUGCAUAGUAUAUAGUUA,0.155 ± 0.028,0.00761 ± 0.0026
UCCUGGAUGAGGUUGCAUAGUAUUUUGUUA,0.0801 ± 0.024,0.00402 ± 0.0029
UCCUGGAUGUCGUUGCAUAGUAUUUAGUA,0.148 ± 0.022,0.00424 ± 0.0026
UCCUGCUACAGCUUCGCAUAGUAUUUAGUUA,0.268 ± 0.019,0.00637 ± 0.0021
UCCUGCUACUCCUUGCAUAGUAUUUAGUUA,0.262 ± 0.015,0.0091 ± 0.0024
UCCUGGAUGUCGUUUCAUAGUAUUUAGUUA,0.0434 ± 0.0083,0.00464 ± 0.0023
UCCUGGUACAGCUUCCUUAGUAUUUAGUUA,0.288 ± 0.052,0.00854 ± 0.0031
UCCUGGAUGUGCUUGCAUAGAUUUUAGUUA,0.00729 ± 0.0044,0.00375 ± 0.0024
UCCUGGAUGUCGAACCCAUAGUAUUUAGUUA,0.0032 ± 0.0019,0.00424 ± 0.0023
UCCUGGAUGACCUUGGAUAGUAUUUAGUUA,0.14 ± 0.013,0.00594 ± 0.0024
UCCUGGAUGAGCUUGCUUACUAUUUAGUUA,0.0357 ± 0.0051,0.00365 ± 0.0025
UCCUGGAUGUCGUUGCAUAGUAUUUAGUUC [g2:g18:cont:t1C],0.0984 ± 0.01,0.00738 ± 0.0026
UCCUGGAUGUCGAUGUCAUAGUAUUUAGUUA,0.0067 ± 0.0037,
UCCUGGAUCAGCUUGCAUAGUCAUUUAGUUA,0.0161 ± 0.0075,0.00581 ± 0.0023

Sequence,pre-steady-state target cleavage rate [1],pre-steady-state target cleavage rate [2]
UCCUGGAUGUCCUUGCAUUGUAAUUAGUUA,0.014 ± 0.0069,0.00354 ± 0.0025
UCCUGCUUGAGCUUGCAUAGUAUUUAGUAA,0.172 ± 0.021,0.00365 ± 0.0027
UCCUGGAUGAGCUUGCUAAGUAUUUAGUUA,0.0294 ± 0.0061,0.00602 ± 0.0023
UCCUGGAUGUCCUUGCAUUGUAUUUAGUUA,0.0543 ± 0.012,0.00683 ± 0.002
UCCUGGAUGUGCUUGCUUAGUAAUUAGUUA,0.0601 ± 0.0087,0.00576 ± 0.0023
UCCUGGAUGUCGUUGCAUAGUAGUUAGUUA,0.013 ± 0.0052,0.00511 ± 0.0031
UCCUCCUACAGCUUCGUUAGUAUUUAGUUA,0.221 ± 0.013,0.00396 ± 0.0017
UCCUGGAUGUCGUUGCAUAGUAUGUUAGUUA,0.203 ± 0.042,0.00861 ± 0.0031
UCCUCCUACACCUUGCAAAGUAUUUAGUUA,0.118 ± 0.015,0.00739 ± 0.0022
UCCUGGAUGUCGUUGCAUAUUAUUUAGUUA,0.0246 ± 0.0061,0.00364 ± 0.0023
UCCUGGAUCAGCUUGCAUAGUAUAUUGUUA,0.118 ± 0.014,0.00518 ± 0.0025
UCCUGGUACAGCAACCAUAGUAUUUAGUAA,0.313 ± 0.064,0.00382 ± 0.0021
UCCUGGAUGAGGUUGCAUAGUUUUUAGUUA,0.00694 ± 0.0049,0.00583 ± 0.0024
UCCUGGAUGUCGAUGCAUAGUAUUUAGGUUA,0.0911 ± 0.016,0.00466 ± 0.0031
UCCUGGUACAGCUUGCAUAUAUUUAGUUA,0.035 ± 0.011,0.00493 ± 0.0024
UCCUGGAUGAGCAAGCAUAGUAUUUAGUAA,0.123 ± 0.018,0.00443 ± 0.0027
UCCUGGAUGUCGAUGCAUAGUAUUUAGUUC [g2:g17:cont:t1C],0.0657 ± 0.0091,0.00831 ± 0.0023
UCCUGGAACAGCAUGCAUAGUAUUUAGUUA,0.256 ± 0.02,0.00812 ± 0.0028
UCCUGGAUGUGCUACCAUAGUAUUUAGUUA,0.0577 ± 0.0094,0.0039 ± 0.0022
UCCUGGAUGUGCAUGCAUAGUAUUAAGUUA,0.122 ± 0.017,0.00463 ± 0.0027
